The results in this text go back to PubChem BioAssay (EPA / NIEHS).

Several values for one entry are separate records, joined by “and”; a condition that tells them apart may be missing. Equal entries are not always repeated. Records with an inconclusive call do not appear. More than one record can exist for a structure, and the calls need not agree. Activity calls are given as the source filed them. Rule for the calls, unless noted: active = hit-call score of the fitted dose curve at least 0.9, where 1 is the maximum; inactive = score below 0.9.

The target of assay [1] is Retinoic acid receptor RXR-alpha (Homo sapiens) (UniProt P19793). The assay is described as follows: OT_NURR1_NURR1RXRa_0480: Odyssey Thera (OT) 8-hour HEK293T Protein Complementation Assay for Nurr1/retinoid X receptor (RXR) (AID 2283385; active = hit-call score of the fitted dose curve at least 0.9, where 1 is the maximum). In a few lines: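 Read-out: fluorescence from protein-fragment complementation between Nurr1 and RXRα in human HEK293T cells, 8 h after dosing. DMSO served as negative control; increased signal counted as activity.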
Sequence of Retinoic acid receptor RXR-alpha (Homo sapiens) (P19793 whole entry, looked up, the tested form may be a part): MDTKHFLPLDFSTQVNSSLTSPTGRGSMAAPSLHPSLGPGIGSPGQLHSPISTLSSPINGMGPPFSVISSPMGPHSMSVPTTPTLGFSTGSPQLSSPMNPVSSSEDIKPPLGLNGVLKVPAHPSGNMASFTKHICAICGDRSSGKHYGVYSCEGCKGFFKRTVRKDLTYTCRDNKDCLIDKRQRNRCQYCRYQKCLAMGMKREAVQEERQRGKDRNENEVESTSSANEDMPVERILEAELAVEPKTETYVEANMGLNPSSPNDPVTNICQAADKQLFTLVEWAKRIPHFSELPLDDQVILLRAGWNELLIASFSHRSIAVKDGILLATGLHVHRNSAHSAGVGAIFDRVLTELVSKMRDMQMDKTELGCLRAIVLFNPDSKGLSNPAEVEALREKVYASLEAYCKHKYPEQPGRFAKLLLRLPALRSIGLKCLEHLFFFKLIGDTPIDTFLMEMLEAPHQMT

For assay [2] the target is unchanged. The assay is described as follows: OT_NURR1_NURR1RXRa_1440: Odyssey Thera (OT) 24-hour HEK293T Protein Complementation Assay for Nurr1/retinoid X receptor (RXR) (AID 2283386; active = hit-call score of the fitted dose curve at least 0.9, where 1 is the maximum). In a few lines:
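Fluorescence PCA read-out; HEK293T; 24 h post-dose; bait/prey fused to reporter fragments; gain-of-signal fit vs DMSO negative control.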

Assay [3] addresses Peroxisome proliferator-activated receptor gamma (Homo sapiens) (UniProt P37231). The assay can be described thus: OT_PPARg_PPARgSRC1_0480: Odyssey Thera (OT) 8-hour Protein-Complementation Assay for Peroxisome Proliferator-activated Receptor Gamma / SRC-1 Co-activator (AID 2283387; active = hit-call score of the fitted dose curve at least 0.9, where 1 is the maximum). The method, boiled down:
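Split-YFP (IFP1/IFP2) PPARg/SRC-1 reporter, HEK293T, 37 °C, 5% CO2; 8 h compound; formaldehyde fix + Draq5; high-content imaging, N/C ratio, ≥350 cells/image, positive direction vs DMSO.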

For assay [4] the target is unchanged. The assay is described as follows: OT_PPARg_PPARgSRC1_1440: Odyssey Thera (OT) 24-hour Protein-Complementation Assay for Peroxisome Proliferator-activated Receptor Gamma/ SRC-1 Co-activator (AID 2283388; active = hit-call score of the fitted dose curve at least 0.9, where 1 is the maximum). The method, boiled down:
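HEK293T transiently transfected with PPARg/SRC-1 split-Venus YFP fusions 48 h before dosing, then treated 24 h at 37C. Fixed cells imaged; nuclear/cytoplasmic 488 nm fluorescence ratio, gain of signal versus DMSO.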

Read-out in assay [5]: Tumor necrosis factor receptor superfamily member 6 (Homo sapiens) (UniProt P25445)
The assay is described as follows: LTEA_HepaRG_FAS: Life Technologies and Expression Analysis (LTEA) Assay for Fas cell surface death receptor (FAS) using HepaRG (AID 2283447). To be noted: mRNA level, 48 h; actives raise or lower the signal. In a few lines:
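FAS transcript level was measured by TaqMan qRT-PCR against three housekeeping genes after 48 h chemical exposure. Cells were HepaRG, 0.5% DMSO vehicle, with a top concentration of 100 uM and half-log dilutions over eight points, in duplicate.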

Read-out in assay [6]: Fatty acid synthase (Homo sapiens) (UniProt P49327)
The assay can be described thus: LTEA_HepaRG_FASN: Life Technologies and Expression Analysis (LTEA) Assay for Fatty Acid Synthase (FASN) using HepaRG (AID 2283448).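 For AC50: differentiated human HepaRG liver cells in serum-free induction medium.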 Particulars: mRNA level, 48 h; actives raise or lower the signal. In a few lines:
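HepaRG, 48 h exposure, 8-pt half-log series top 100 uM, 0.5% DMSO vehicle, duplicates. Readout: FASN transcript by Fluidigm qRT-PCR; housekeeping-normalized; bidirectional curve fit vs DMSO baseline.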

Read-out in assay [7]: Cyclin D2 (CCND2), CCND2 (gene 894)
The assay can be described thus: LTEA_HepaRG_CCND2: Life Technologies and Expression Analysis (LTEA) Assay for Cyclin D2 (CCND2) using HepaRG (AID 2283449). Particulars: mRNA level, 48 h; actives raise or lower the signal. The method, boiled down:
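CCND2 transcript levels, quantified by qRT-PCR and normalised to three housekeeping genes, were fitted bidirectionally against 0.5% DMSO. HepaRG cultures were dosed 48 h in duplicate with an 8-point half-log series up to 100 uM.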

Read-out in assay [8]: Cyclin Dependent Kinase Inhibitor 1A (CDKN1A), CDKN1A (gene 1026)
The assay is described as follows: LTEA_HepaRG_CDKN1A: Life Technologies and Expression Analysis (LTEA) Assay for Cyclin Dependent Kinase Inhibitor 1A (CDKN1A) using HepaRG (AID 2283450). To be noted: mRNA level, 48 h; actives raise or lower the signal. The method, boiled down:
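Differentiated HepaRG cells in serum-free induction medium, exposed 48 h in duplicate to eight half-log concentrations up to 100 uM in 0.5% DMSO. mRNA measured by TaqMan qRT-PCR, normalized to ACTB, GAPDH, POLR2A; bidirectional fit versus DMSO.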

Read-out in assay [9]: Cyclin D1 (CCND1), CCND1 (gene 595)
The assay can be described thus: LTEA_HepaRG_CCND1: Life Technologies and Expression Analysis (LTEA) Assay for Cyclin D1 (CCND1) using HepaRG (AID 2283451).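 For AC50: differentiated human HepaRG liver cells in serum-free induction medium; TaqMan qRT-PCR transcript level normalised to ACTB GAPDH and POLR2A housekeeping genes.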 Particulars: mRNA level, 48 h; actives raise or lower the signal. In a few lines: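 Differentiated HepaRG cells exposed 48 h in serum-free induction medium to eight half-log concentrations from 100 uM top, 0.5% DMSO, duplicates. CCND1 mRNA measured by Fluidigm TaqMan qRT-PCR, normalised to ACTB, GAPDH, POLR2A; bidirectional fit.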

Read-out in assay [10]: catalase (CAT), CAT (gene 847)
The assay is described as follows: LTEA_HepaRG_CAT: Life Technologies and Expression Analysis (LTEA) Assay for catalase (CAT) using HepaRG (AID 2283452). To be noted: mRNA level, 48 h; actives raise or lower the signal. In a few lines:
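Expression of CAT was quantified by TaqMan qRT-PCR with ACTB/GAPDH/POLR2A normalization after 48 h chemical exposure of HepaRG. Eight-point half-log series, top 100 uM, in 0.5% DMSO; gain or loss fitted against vehicle.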

Read-out in assay [11]: flavin-containing dimethylaniline monooxygenases 3 (FMO3), FMO3 (gene 2328)
The assay can be described thus: LTEA_HepaRG_FMO3: Life Technologies and Expression Analysis (LTEA) Assay for flavin-containing dimethylaniline monooxygenases 3 (FMO3) using HepaRG (AID 2283453).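 For AC50: differentiated human HepaRG liver cells in serum-free induction medium; FMO3 transcript by TaqMan qRT-PCR normalized to ACTB GAPDH and POLR2A.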 Particulars: mRNA level, 48 h; actives raise or lower the signal. In a few lines: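 Eight-point concentration-response in serum-free HepaRG cultures (top 100 uM, 0.5% DMSO, 48 h). Read-out: FMO3 mRNA level normalized to three endogenous control genes, fitted bidirectionally versus vehicle.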

Assay [12] in a line: CEETOX_H295R_11DCORT: CeeTox H295R High-throughput Steroidogenesis Assay for 11-Deoxycortisol (11DCORT) (AID 2283432). Particulars: actives raise or lower the signal. The method, boiled down: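 Steroidogenesis in human H295R cells: 48 h chemical exposure after forskolin priming, 11-deoxycortisol measured by LC-MS/MS.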
Assay [13] in a line: CEETOX_H295R_OHPREG: CeeTox H295R High-throughput Steroidogenesis Assay for OH-Pregnenolone (OHPREG) (AID 2283434). To be noted: actives raise or lower the signal. In a few lines: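 Secreted 17alpha-hydroxypregnenolone measured by HPLC-MS/MS after liquid-liquid extraction. Human adrenal H295R cells received 48 h forskolin (10 uM) stimulation before 48 h chemical exposure at 0.1% final DMSO; MTT viability in same wells; bidirectional fit against DMSO.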

Assay [14] in a line: CEETOX_H295R_CORTIC: CeeTox H295R High-throughput Steroidogenesis Assay for Corticosterone (CORTIC) (AID 2283437). To be noted: actives raise or lower the signal. The method, boiled down:
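Medium corticosterone was quantified by tandem mass spectrometry following 48 hours of chemical exposure (0.1% DMSO) in human H295R cells previously stimulated 48 hours with 10 uM forskolin. Viability checked by MTT; chemicals diluted and retested when viability fell below 70%.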

Assay [15] can be described thus: CEETOX_H295R_CORTISOL: CeeTox H295R High-throughput Steroidogenesis Assay for Cortisol (AID 2283438).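 Note: cortisol secreted into medium quantified by LC-MS/MS.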 Particulars: actives raise or lower the signal. The method, boiled down: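 Read-out: cortisol in culture medium by reverse-phase C18 HPLC with ESI-positive tandem MS, after MTBE liquid-liquid extraction. Cells: human adrenal H295R, forskolin-primed (10 uM, 48 h) before 48 h chemical exposure in 0.1% DMSO.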

Assay [16] is described as follows: CEETOX_H295R_DOC: CeeTox H295R High-throughput Steroidogenesis Assay for DOC (AID 2283439). Particulars: actives raise or lower the signal. In a few lines: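 Human adrenocortical H295R cells, passages up to 10, received 10 uM forskolin for 48 h before chemical addition. After another 48 h exposure in 0.1% DMSO, secreted DOC was measured by LC-MS/MS, with gain or loss fitted against DMSO controls.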

A short description of assay [17]: CEETOX_H295R_PROG: CeeTox H295R High-throughput Steroidogenesis Assay for Progesterone (PROG) (AID 2283442). To be noted: actives raise or lower the signal. The method, boiled down: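 H295R adrenal cells prestimulated 48 h with 10 uM forskolin, then exposed 48 h to test chemical in 0.1% DMSO. Progesterone in medium quantified by HPLC-MS/MS after MTBE extraction; viability checked by MTT in same wells.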

Assay [18] can be described thus: CEETOX_H295R_ANDR: CeeTox H295R High-throughput Steroidogenesis Assay for Androstenedione (ANDR) (AID 2283436). To be noted: actives raise or lower the signal. The method, boiled down:
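Medium from 48 h chemical-treated H295R adrenal cells was extracted with MTBE and androstenedione measured by LC-MS/MS. Activity was fit in both directions relative to DMSO. Cytotoxic concentrations were re-tested after dilution until MTT viability reached ≥70%.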

Sequence of Peroxisome proliferator-activated receptor gamma (Homo sapiens) (P37231 whole entry, looked up): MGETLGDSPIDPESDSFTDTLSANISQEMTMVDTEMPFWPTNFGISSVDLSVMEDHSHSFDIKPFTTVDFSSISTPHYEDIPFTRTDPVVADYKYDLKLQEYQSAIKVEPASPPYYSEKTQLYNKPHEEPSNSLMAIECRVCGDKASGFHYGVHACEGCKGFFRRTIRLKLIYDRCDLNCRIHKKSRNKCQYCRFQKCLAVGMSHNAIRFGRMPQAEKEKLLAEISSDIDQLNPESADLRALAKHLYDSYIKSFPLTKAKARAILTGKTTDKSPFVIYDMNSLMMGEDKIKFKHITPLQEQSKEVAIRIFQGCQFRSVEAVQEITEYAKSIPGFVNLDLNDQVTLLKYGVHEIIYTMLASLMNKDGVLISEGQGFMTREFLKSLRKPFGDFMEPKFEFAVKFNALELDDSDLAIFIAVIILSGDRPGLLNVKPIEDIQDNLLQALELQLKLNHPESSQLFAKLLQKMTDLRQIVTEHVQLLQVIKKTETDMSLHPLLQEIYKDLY
Sequence of Fatty acid synthase (Homo sapiens) (P49327 whole entry, looked up): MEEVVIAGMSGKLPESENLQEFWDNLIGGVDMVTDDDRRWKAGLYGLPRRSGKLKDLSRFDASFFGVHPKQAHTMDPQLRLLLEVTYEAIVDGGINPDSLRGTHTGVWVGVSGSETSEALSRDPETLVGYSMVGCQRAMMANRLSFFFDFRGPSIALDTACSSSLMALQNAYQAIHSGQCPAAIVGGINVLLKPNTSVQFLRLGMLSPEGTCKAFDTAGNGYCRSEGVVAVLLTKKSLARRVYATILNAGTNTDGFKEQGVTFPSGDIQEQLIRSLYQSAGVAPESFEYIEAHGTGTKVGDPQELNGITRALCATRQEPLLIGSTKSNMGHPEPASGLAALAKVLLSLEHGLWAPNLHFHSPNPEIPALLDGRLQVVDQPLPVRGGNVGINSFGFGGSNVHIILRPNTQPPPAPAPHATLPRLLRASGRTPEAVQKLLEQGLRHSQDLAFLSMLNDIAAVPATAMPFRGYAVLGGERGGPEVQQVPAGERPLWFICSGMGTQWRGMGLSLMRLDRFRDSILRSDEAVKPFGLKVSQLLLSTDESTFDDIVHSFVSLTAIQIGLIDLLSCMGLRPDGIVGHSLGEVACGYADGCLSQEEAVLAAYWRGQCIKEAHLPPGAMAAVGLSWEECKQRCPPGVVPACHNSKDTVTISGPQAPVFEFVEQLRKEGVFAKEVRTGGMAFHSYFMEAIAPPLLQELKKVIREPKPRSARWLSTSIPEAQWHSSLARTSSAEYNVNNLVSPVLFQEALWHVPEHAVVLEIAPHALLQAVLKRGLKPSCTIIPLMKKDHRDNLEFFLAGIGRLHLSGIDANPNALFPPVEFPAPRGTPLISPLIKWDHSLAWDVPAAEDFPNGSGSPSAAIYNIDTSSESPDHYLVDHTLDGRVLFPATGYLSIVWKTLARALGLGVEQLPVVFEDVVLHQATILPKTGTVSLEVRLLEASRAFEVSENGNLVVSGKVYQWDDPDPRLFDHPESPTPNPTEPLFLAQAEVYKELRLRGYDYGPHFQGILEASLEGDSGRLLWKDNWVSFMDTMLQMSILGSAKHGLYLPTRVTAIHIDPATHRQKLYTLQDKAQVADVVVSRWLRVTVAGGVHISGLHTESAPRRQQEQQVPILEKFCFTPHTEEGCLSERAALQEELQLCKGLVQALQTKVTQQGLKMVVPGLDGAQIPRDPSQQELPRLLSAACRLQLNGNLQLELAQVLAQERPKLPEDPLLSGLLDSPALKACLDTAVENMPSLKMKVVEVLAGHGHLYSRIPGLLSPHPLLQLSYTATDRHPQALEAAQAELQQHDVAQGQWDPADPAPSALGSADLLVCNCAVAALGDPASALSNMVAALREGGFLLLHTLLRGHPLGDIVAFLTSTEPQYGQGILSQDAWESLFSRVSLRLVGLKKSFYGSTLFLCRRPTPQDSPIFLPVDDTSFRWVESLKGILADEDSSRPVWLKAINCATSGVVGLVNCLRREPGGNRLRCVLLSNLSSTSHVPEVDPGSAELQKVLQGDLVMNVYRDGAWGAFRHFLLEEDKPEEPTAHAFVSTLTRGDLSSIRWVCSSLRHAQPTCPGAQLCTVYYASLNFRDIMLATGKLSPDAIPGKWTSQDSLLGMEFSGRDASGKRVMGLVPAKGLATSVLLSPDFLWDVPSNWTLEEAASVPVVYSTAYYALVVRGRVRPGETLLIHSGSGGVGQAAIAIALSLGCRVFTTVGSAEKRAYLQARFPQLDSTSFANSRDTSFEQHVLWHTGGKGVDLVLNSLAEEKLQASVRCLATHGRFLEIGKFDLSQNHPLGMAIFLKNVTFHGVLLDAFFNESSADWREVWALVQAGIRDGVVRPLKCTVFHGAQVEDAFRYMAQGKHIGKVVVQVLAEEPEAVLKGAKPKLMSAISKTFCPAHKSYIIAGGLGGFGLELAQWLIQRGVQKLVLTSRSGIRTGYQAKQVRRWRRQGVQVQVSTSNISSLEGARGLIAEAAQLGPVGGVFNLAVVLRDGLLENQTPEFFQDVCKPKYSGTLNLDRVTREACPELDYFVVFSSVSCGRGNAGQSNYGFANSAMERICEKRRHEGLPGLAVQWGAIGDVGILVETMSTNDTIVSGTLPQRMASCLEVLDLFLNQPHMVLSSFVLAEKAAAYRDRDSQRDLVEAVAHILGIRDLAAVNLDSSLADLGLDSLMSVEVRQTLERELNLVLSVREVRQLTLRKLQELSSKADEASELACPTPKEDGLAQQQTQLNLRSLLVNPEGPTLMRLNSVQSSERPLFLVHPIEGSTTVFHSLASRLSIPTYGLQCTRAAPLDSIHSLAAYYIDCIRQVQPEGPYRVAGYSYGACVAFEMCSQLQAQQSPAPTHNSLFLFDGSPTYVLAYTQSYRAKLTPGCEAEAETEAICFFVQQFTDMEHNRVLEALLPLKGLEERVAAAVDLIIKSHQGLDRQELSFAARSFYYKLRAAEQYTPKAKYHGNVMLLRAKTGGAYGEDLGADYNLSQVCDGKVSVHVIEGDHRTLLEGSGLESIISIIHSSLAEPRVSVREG

Take `CN(C)c1ccc(C(=O)c2ccc(N(C)C)cc2)cc1`: the AC50 is 60.1 µM (active) in assay [1] and 50 µM (active) in [11]. For the same compound, the compound was classed as inactive in [1], in assay [2], in assay [3], in assay [4], in assay [5] and in assay [6]. Besides, the outcome in assay [7], in [8], in [9] and in assay [10] was inactive.
For `CC(C)(OOC(C)(C)c1ccccc1)c1ccccc1`, the AC50 in [1] is 77.4 µM (active) and 93.2 µM (active); in assay [2] it was 78.3 µM (active) and 78.5 µM (active). For the same compound, the outcome in assay [3], in assay [4], in [5], in [6], in assay [8] and in [9] was inactive. Also, the result in assay [10] and in [11] was inactive.
Regarding `C=CCc1ccc2c(c1)OCO2`, the outcome in assay [1], in assay [2], in [3], in assay [4], in assay [5] and in assay [6] was inactive. Moreover, the compound was classed as inactive in [7], in assay [8], in assay [9] and in assay [11].
In the case of `CCC(C)c1ccc(O)cc1` (configuration not stated), the outcome in assay [1], in [2], in assay [12], in [13], in assay [14] and in assay [15] was inactive. Further, the compound was classed as inactive in assay [16], in assay [17], in assay [5], in assay [6], in assay [7] and in [8]. The result in [9], in assay [10] and in assay [11] was inactive.
As to `Cc1cc(N=Nc2ccccc2C)ccc1N`, the compound was classed as inactive in assay [1], in assay [2], in assay [3], in assay [12], in [13] and in assay [18]. Besides, the compound was called inactive in assay [15], in assay [16] and in [7]. For the same compound, the AC50 is 2.24 µM (active) in [14]; 2.5 µM (active) in assay [17]; 2.9 µM (active) in [6]; 3.36 µM (active) in [8]; 39.2 µM (active) in assay [9]; 4.86 µM (active) in assay [11].
For the compound `CC(O)CCO` (configuration not stated), the call in assay [1], in assay [2], in [3], in [6], in assay [8] and in assay [9] was inactive. In assay [11], the compound was classed as inactive.
Turning to `CN(C)[C@@H]1C(=O)C(C(N)=O)=C(O)[C@@]2(O)C(=O)C3=C(O)c4c(O)cccc4[C@@](C)(O)[C@H]3C[C@@H]12`, the compound was called inactive in assay [1], in [2], in assay [3], in assay [6], in [7] and in [8]. Also, the outcome in assay [9], in assay [10] and in [11] was inactive.
`Clc1ccc(C(c2ccc(Cl)cc2)C(Cl)(Cl)Cl)cc1`: the AC50 in assay [1] is 70.1 µM (active); in assay [6], 66.6 µM (active); in assay [11], 88.4 µM (active). The compound was called inactive in assay [2], in [3], in [7], in assay [8] and in assay [9].
For the compound `[As]#[In]`, the outcome in assay [1], in assay [2], in assay [13], in [14], in assay [16] and in assay [17] was inactive. For the same compound, the result in [6], in assay [7], in assay [8], in assay [9] and in [11] was inactive.

One may read the AC50 as the midpoint of the concentration-response curve, whichever way the signal moves.
